# From PubChem BioAssay (NCI)
# The panel holds about 83,000 compounds, 20% with a hit somewhere; the sample as a whole holds those more often.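 For each line, cells grew in 96-well plates with the test compound present at a single concentration for 48 hours.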 Values without a mark were called inactive. Activity calls are given as the source filed them. How the source made its calls: active means growth percent below 10; inactive means the rest.
# Key:
# Assay in all cases: NCI-60 one-dose screen, 48 h (100 = growth as untreated, 0 = no growth, -100 = all killed)
# Details in all cases: 10 µM unless noted
# NCI-H23 lung = system: NCI-H23 lung
# NCI-H226 lung = system: NCI-H226 lung
# NCI-H322M lung = system: NCI-H322M lung
# HOP-62 NSCLC = system: HOP-62 NSCLC
# NCI-H460 lung = system: NCI-H460 lung
# HOP-92 NSCLC = system: HOP-92 NSCLC
# NCI-H522 lung = system: NCI-H522 lung
# A549/ATCC NSCLC = system: A549/ATCC NSCLC
# 786-0 renal = system: 786-0 renal
# COLO 205 colon = system: COLO 205 colon
SMILES,growth (NCI-H23 lung),growth (NCI-H226 lung),growth (NCI-H322M lung),growth (HOP-62 NSCLC),growth (NCI-H460 lung),growth (HOP-92 NSCLC),growth (NCI-H522 lung),growth (A549/ATCC NSCLC),growth (786-0 renal),growth (COLO 205 colon)
COc1cc(N=Nc2cc(Cc3ccc(N(C)C)cc3)c(N)cc2N(C)C)c2ncccc2c1,1.24% (active),19.4%,11%,20%,-60.2% (active),-8.54% (active),-5.05% (active),-45.9% (active),-88.9% (active),-33.7% (active)
O=C(CCc1nnc(CN(c2ccccc2)c2ccccc2)o1)c1nc2ccccc2[nH]1,85.1%,107%,84.4%,89.1%,99.6%,60.6%,73.9%,94.7%,100%,102%
CC/C=C1/C(=O)C=C[C@@H]1C/C=C\CCCC(=O)O,85.5%,93.3%,113%,80.4%,97.1%,121%,24%,87.9%,102%,108%
COc1ccc(C(=O)/C=C/c2c(C(F)(F)F)nc3sccn23)cc1OC,22.7%,53.5%,34.6%,25%,-46.6% (active),78.2%,93.1%,73.8%,32%,27.3%
O=C1CCc2c(sc3[nH]c(=S)n(-c4ccc(OC(F)(F)F)cc4)c(=O)c23)C1,14.1%,72.4%,90.5%,53.1%,2.8% (active),-10.3% (active),7.42% (active),77.1%,99.8%,99.2%
CS(=O)(=O)c1ccc(Nc2nc(N[C@H]3CCCC[C@H]3N)nc3cc[nH]c(=O)c23)cc1,-5.38% (active),-4.65% (active),24.1%,21.1%,12.4%,-8.34% (active),-37% (active),33.6%,22.5%,-3.93% (active)
CCN(CC)S(=O)(=O)c1cccc(-c2ccc3c(NC(=O)C4CC4)n[nH]c3c2)c1,28.5% [6.25 µM],26.5% [6.25 µM],55.6% [6.25 µM],18.5% [6.25 µM],12.3% [6.25 µM],41.3% [6.25 µM],-17% [6.25 µM] (active),21.2% [6.25 µM],18.1% [6.25 µM],3.94% [6.25 µM] (active)
Cc1ccc(/C=C/c2c(C(=O)/C=C/c3ccc(C(F)(F)F)cc3)c(C)nc3ccccc23)cc1,-31.3% (active),-46.1% (active),-1.68% (active),-37.2% (active),-69.6% (active),-76% (active),-10.5% (active),77.2%,-74.9% (active),-24.3% (active)
COc1cc(/C=N/n2c(CN3CCOCC3)nc3ccccc3c2=O)cc(OC)c1OC,98.9%,115%,90%,96.4%,109%,106%,97.9%,92.3%,100%,106%
C=CCNc1nc(NN2C(=O)c3cccc4cccc(c34)C2=O)nc(-n2cnc3ccccc32)n1,76.9%,51.8%,94.1%,60.4%,94.6%,16.5%,76.6%,86.4%,89.2%,103%
Cc1occc1-c1n[nH]c(=S)n1N1C(=O)CSC1=S,102%,98.7%,99.4%,104%,104%,103%,89.3%,103%,100%,111%
COC(=O)CCC1=C(C)C2=NC1=CC1=NC(=CC3=NC(=Cc4[nH]c(/c(=C(/C)O)c4C)=C2)C(C(C)=O)=C3C)C(C)=C1CCC(=O)OC,99.8%,83.9%,102%,98.8%,103%,88.2%,98.8%,88.6%,105%,111%
CCCCc1ccc(Nc2ccc(Nc3ccc(CCCC)cc3S(=O)(=O)O)c3c2C(=O)c2ccccc2C3=O)c(S(=O)(=O)O)c1,91.3%,79.7%,96.3%,99.5%,104%,59.4%,65%,102%,117%,101%
CN1CCN(CC(=O)Nc2nc(-c3cccc(NS(=O)(=O)c4cccc5c(N(C)C)cccc45)c3)cs2)CC1,57.6%,75.2%,105%,85.9%,55.7%,57.6%,67.7%,72.5%,79.5%,76.9%
CC(CN1CCCCC1)C(=O)c1ccccc1 (stereo not given),101%,103%,102%,103%,105%,79%,-57.1% (active),98%,105%,108%
COc1cccc(/C=C/C(=O)c2c(C)nc3ccccc3c2/C=C/c2ccc(C)cc2)c1OC,49.7%,62.8%,82.1%,70%,26.1%,76.4%,50.5%,94.3%,74.5%,80.6%
Clc1cc(Cl)cc(Nc2ccc3cc(OCCCN4CCOCC4)ccc3n2)c1,37.6%,68.5%,59.4%,22%,17.5%,27.5%,-21.1% (active),35.6%,-36.6% (active),-51.3% (active)
O=S(=O)(NCCCNc1cc(-c2c(-c3cccc(O)c3)nc3sccn23)ccn1)c1cccc(Cl)c1,49.1%,61.5%,85.5%,72.8%,47.3%,111%,44.1%,66.5%,54.8%,46.3%
O=C(Nc1cccc(Cl)c1)c1cc(N=Nc2ccc([N+](=O)[O-])cc2Cl)ccc1O,63%,97%,94.2%,72.9%,39.6%,28.3%,-16.5% (active),67.8%,59.1%,82.2%
CCCCCCCCn1ccc2cc(NC(=O)Cn3cc(CN4CCCC4)nn3)ccc21,87.3%,95.5%,49.5%,74%,-64.5% (active),28%,52.3%,40.2%,16.8%,-81.4% (active)
COCCc1ccc(OCC(O)CNC(C)C)cc1 (stereo not given),98.5%,109%,99.2%,101%,107%,73.1%,93.3%,104%,97.8%,106%
O=C(CSc1nnc(-c2ccc(NC(=O)c3cccnc3)cc2)o1)N[C@@H](Cc1ccc(O)cc1)C(=O)O,108%,102%,99.8%,98%,111%,96.3%,91%,104%,99.6%,101%
O=C(N/N=C/c1ccncc1)c1ccc(C(F)(F)F)nc1Nc1cccc(C(F)(F)F)c1,21.4%,23.7%,8.36% (active),13.3%,14.3%,3.81% (active),-9.51% (active),16.1%,-27.9% (active),-3.93% (active)
COc1ccc2c(c1)C(=O)/C(=C/c1cccc(OCC(=O)Nc3nc(C)c(C)s3)c1)O2,-38.6% (active),71.8%,122%,94.8%,158%,-74.8% (active),-72.4% (active),46.8%,-17.2% (active),-59.1% (active)
CCN1C(=O)N(CC)C2Nn3c(s/c(=C4\C(=O)N(C)c5ccccc54)c3=O)=NC21 (stereo not given),44.3%,78.9%,75%,58.4%,22.6%,75.5%,0.903% (active),49.3%,27.8%,8.23% (active)
Cc1cc(O)c(C2=NN(c3ccc(S(N)(=O)=O)cc3)C(c3ccccc3Cl)C2)cc1Cl (stereo not given),2.15% (active),38.7%,48.3%,-6.9% (active),-36.2% (active),38.5%,-56.1% (active),13%,-66.3% (active),-92.1% (active)
CC1CC(C(C)(C)C)C(=O)C(C(C)(C)C)C1 (stereo not given),109%,98.8%,107%,105%,108%,85%,90.8%,100%,100%,115%
